# Test results from the supplement of paper PMC8728848.
# The full list was thinned out, with the strongest signals kept by preference.
# How the values were obtained:
# Experiment in all cases: glycan array binding signal (z-score within array); higher = stronger binding
# Details in all cases: glycan notation: IUPAC condensed, linker removed
# [1] = biological target: Fuc(a1-2)Gal
# In short: (§1)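 The Consortium for Functional Glycomics database supplied 3228 glycan arrays, of which those lacking an available protein sequence were dropped. The binding signal, a within-array Z-score, was averaged across arrays of the same protein sequence and across linkers. Negative scores can be read as non-binding.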
# [2] = biological target: Fuc(a1-2)Gal(b1-4)GlcNAc(b1-3)[Fuc(a1-2)Gal(b1-4)GlcNAc(b1-6)]GalNAc
# In short: as §1
# [3] = biological target: Fuc(a1-2)Gal(b1-4)[Fuc(a1-3)]GlcNAc(b1-3)GalNAc
# In short: as §1
# [4] = biological target: Fuc(a1-2)[Gal(a1-3)]Gal(b1-3)GlcNAc(b1-2)Man(a1-3)[Fuc(a1-2)[Gal(a1-3)]Gal(b1-3)GlcNAc(b1-2)Man(a1-6)]Man(b1-4)GlcNAc(b1-4)[Fuc(a1-6)]GlcNAc
# In short: as §1
# [5] = biological target: Fuc(a1-2)[GalNAc(a1-3)]Gal(b1-3)GalNAc(a1-3)[Fuc(a1-2)]Gal(b1-4)GlcNAc
# In short: as §1
# [6] = biological target: Fuc(a1-3)[Gal(b1-4)]GlcNAc(b1-4)Gal(b1-4)[Fuc(a1-3)]GlcNAc(b1-4)Gal(b1-4)[Fuc(a1-3)]GlcNAc
# In short: as §1
# [7] = biological target: Gal(a1-4)Gal(b1-3)GlcNAc(b1-2)Man(a1-3)[Gal(a1-4)Gal(b1-3)GlcNAc(b1-2)Man(a1-6)]Man(b1-4)GlcNAc(b1-4)GlcNAc
# In short: as §1
# [8] = biological target: Gal(a1-4)Gal(b1-4)Glc
# In short: as §1
# [9] = biological target: Gal(a1-4)Gal(b1-4)GlcNAc(b1-2)Man(a1-3)[Gal(a1-4)Gal(b1-4)GlcNAc(b1-2)Man(a1-6)]Man(b1-4)GlcNAc(b1-4)GlcNAc
# In short: as §1
# [10] = biological target: Gal(b1-3)[Fuc(a1-4)]GlcNAc(b1-2)Man(a1-3)[Gal(b1-3)[Fuc(a1-4)]GlcNAc(b1-2)Man(a1-6)]Man(b1-4)GlcNAc(b1-4)[Fuc(a1-6)]GlcNAc
# In short: as §1
# [11] = biological target: Gal(b1-3)[Fuc(a1-4)]GlcNAc(b1-3)Gal(b1-4)GlcNAc
# In short: as §1
# [12] = biological target: Gal(b1-4)Gal
# In short: as §1
# [13] = biological target: Gal(b1-4)GlcNAc(b1-2)[Gal(b1-4)GlcNAc(b1-4)]Man(a1-3)[Gal(b1-4)GlcNAc(b1-2)[Gal(b1-4)GlcNAc(b1-6)]Man(a1-6)]Man(b1-4)GlcNAc(b1-4)GlcNAc
# In short: as §1
# [14] = biological target: Gal(b1-4)GlcNAc(b1-3)[Gal(b1-4)GlcNAc(b1-6)]Gal(b1-4)GlcNAc
# In short: as §1
# [15] = biological target: GalNAc(a1-3)Fuc(a1-2)Gal(b1-4)GlcNAc(b1-3)[GalNAc(a1-3)Fuc(a1-2)Gal(b1-4)GlcNAc(b1-6)]GalNAc
# In short: as §1
# [16] = biological target: GalNAc(a1-3)GalNAc
# In short: as §1
# [17] = biological target: GalNAc(b1-3)Gal
# In short: as §1
# [18] = biological target: Glc(a1-4)Glc(a1-4)Glc(a1-4)Glc
# In short: as §1
# [19] = biological target: Glc(a1-6)Glc(a1-6)Glc(a1-6)Glc
# In short: as §1
# [20] = biological target: GlcNAc(a1-4)Gal(b1-4)GlcNAc(b1-3)Gal(b1-4)Glc
# In short: as §1
# [21] = biological target: GlcNAc(a1-4)Gal(b1-4)GlcNAc(b1-3)Gal(b1-4)GlcNAc
# In short: as §1
# [22] = biological target: GlcNAc(a1-4)Gal(b1-4)GlcNAc(b1-3)Gal(b1-4)[Fuc(a1-3)]GlcNAc(b1-3)Gal(b1-4)[Fuc(a1-3)]GlcNAc
# In short: as §1
# [23] = biological target: GlcNAc(b1-2)Gal(b1-3)GalNAc
# In short: as §1
# [24] = biological target: GlcNAc(b1-2)Man(a1-3)[GlcNAc(b1-2)Man(a1-6)]Man(b1-4)GlcNAc(b1-4)GlcNAc
# In short: as §1
# [25] = biological target: GlcNAc(b1-2)[GlcNAc(b1-4)]Man(a1-3)[GlcNAc(b1-2)Man(a1-6)]Man(b1-4)GlcNAc(b1-4)GlcNAc
# In short: as §1
# [26] = biological target: GlcNAc(b1-3)Gal(b1-4)Glc
# In short: as §1
# [27] = biological target: GlcNAc(b1-3)GalNAc
# In short: as §1
# [28] = biological target: GlcNAc(b1-4)GlcNAc(b1-4)GlcNAc(b1-4)GlcNAc(b1-4)GlcNAc(b1-4)GlcNAc
# In short: as §1
# [29] = biological target: Man(a1-2)Man(a1-3)Man
# In short: as §1
# [30] = biological target: Man(a1-2)Man(a1-3)[Man(a1-6)]Man(a1-6)[Man(a1-2)Man(a1-3)]Man(b1-4)GlcNAc(b1-4)GlcNAc
# In short: as §1
# [31] = biological target: Neu5Ac(a2-3)Gal(b1-3)GlcNAc(b1-3)GalNAc
# In short: as §1
# [32] = biological target: Neu5Ac(a2-3)Gal(b1-4)GlcNAc(b1-3)Gal(b1-4)GlcNAc(b1-3)Gal(b1-4)GlcNAc
# In short: as §1
# [33] = biological target: Neu5Ac(a2-3)Gal(b1-4)GlcNAc(b1-6)[Gal(b1-3)]GalNAc
# In short: as §1
# [34] = biological target: Neu5Ac(a2-3)Gal(b1-4)[Fuc(a1-3)]GlcNAc(b1-3)Gal
# In short: as §1
# [35] = biological target: Neu5Ac(a2-3)Gal(b1-4)[Fuc(a1-3)]GlcNAc(b1-3)Gal(b1-4)GlcNAc
# In short: as §1
# [36] = biological target: Neu5Ac(a2-3)Gal(b1-4)[Fuc(a1-3)]GlcNAc(b1-3)GalNAc
# In short: as §1
# [37] = biological target: Neu5Ac(a2-3)Gal6S(b1-4)[Fuc(a1-3)]GlcNAc
# In short: as §1
# [38] = biological target: Neu5Ac(a2-6)Gal(b1-4)GlcNAc6S
# In short: as §1
# [39] = biological target: Neu5Ac(a2-8)Neu5Ac(a2-3)[GalNAc(b1-4)]Gal(b1-4)Glc
# In short: as §1
# [40] = biological target: Neu5Ac(a2-8)Neu5Ac(a2-8)Neu5Ac(a2-3)[GalNAc(b1-4)]Gal(b1-4)Glc
# In short: as §1
binder,measurement,setting,value
"RetS (Pseudomonas aeruginosa), Q9HUV7 (protein) MVRLRIAIGLLVSFLLLLLGPMSPAVADDAGVSSVPLQTTATTPSANQNWRLLRDESAQLRIADVLQRKEQFRPLAKRSFIFPASPQAVWLQVQLPAQKVPSWLWIFAPRVQYLDYYLVQDGQLVRDQHTGESRPFQERPLPSRSYLFSLPVDGKPMTLYVRMTSNHPLMAWFDQIDEAGLVGLEKPAYAFGMLLGGMLLLLMYNLIRFAYSRSASSLWLAAVHAALAVCAAANLGLVAFWLPGLKFNQSLTADLGALGAAVSLLWFACSFFRGTAESRLNRLLQGEALLILAVGAIIAFTQQLWFSWLIYLLVILSSLSVPLIAAWHWYRGYQPARLIVAGMIVFNAGFMVFLPVLFGTKQLDPGWLVLGVFSFATLAGLVLSVSLTERQRLIQQLNLQQRTSEAAHTAELQTKAEFLAKISHEIRTPMNGVLGMTELLLGTPLSAKQRDYVQTIHSAGNELLTLINEILDISKLESGQIELDEVQFDLNALIEDCLDIFRVKAEQQRIELISFTQPQVPRVIGGDPTRLRQVVLSLLDNAFKQTEEGEILLVVALDDQGETPRLRIAVQDSGHPFDAKEREALLTAELHSGDFLSASKLGSHLGLIIARQLVRLMGGEFGIQSGSSQGTTLSLTLPLDPQQLENPTADLDGPLQGARLLVVDDNETCRKVLVQQCSGWGLNVSAVSSGKEALAQLRTKAHLREYFDVVLLDQDMPGMTGMQLAAKIKEDPNLNHDILLIMLTGISNAPSKIIARNAGIKRILAKPVAGYTLKATLADELAQRGVSGVTNYLQPAKEAQAPSLPSDFRILVAEDNSISTKVIRGMLNKLNLQPDTASNGQEALSAMKATQYDLVLMDCEMPVLDGFSATEQLRAWEAHEQRPHTPVVALTAHILSEHKERARLVGMDGHMAKPVELSQLRELIAYWVGERDRRRQGDALPS",glycan array binding signal (z-score),[1],1.84
same,glycan array binding signal (z-score),[2],0.163
same,glycan array binding signal (z-score),[3],1.16
same,glycan array binding signal (z-score),[4],2.79
same,glycan array binding signal (z-score),[5],0.731
same,glycan array binding signal (z-score),[6],-0.414
same,glycan array binding signal (z-score),[7],5.23
same,glycan array binding signal (z-score),[8],-0.16
same,glycan array binding signal (z-score),[9],3.05
same,glycan array binding signal (z-score),[10],-0.397
same,glycan array binding signal (z-score),[11],0.071
same,glycan array binding signal (z-score),[12],3.18
same,glycan array binding signal (z-score),[13],0.39
same,glycan array binding signal (z-score),[14],-1.17
same,glycan array binding signal (z-score),[15],1.02
same,glycan array binding signal (z-score),[16],-0.917
same,glycan array binding signal (z-score),[17],-0.593
same,glycan array binding signal (z-score),[18],-0.095
same,glycan array binding signal (z-score),[19],-0.394
same,glycan array binding signal (z-score),[20],0.236
same,glycan array binding signal (z-score),[21],6.62
same,glycan array binding signal (z-score),[22],4.27
same,glycan array binding signal (z-score),[23],-0.622
same,glycan array binding signal (z-score),[24],0.152
same,glycan array binding signal (z-score),[25],-0.599
same,glycan array binding signal (z-score),[26],2.75
same,glycan array binding signal (z-score),[27],-0.143
same,glycan array binding signal (z-score),[28],0.22
same,glycan array binding signal (z-score),[29],-1.17
same,glycan array binding signal (z-score),[30],0.409
same,glycan array binding signal (z-score),[31],-0.17
same,glycan array binding signal (z-score),[32],0.517
same,glycan array binding signal (z-score),[33],-0.343
same,glycan array binding signal (z-score),[34],-0.075
same,glycan array binding signal (z-score),[35],1.76
same,glycan array binding signal (z-score),[36],3.56
same,glycan array binding signal (z-score),[37],-0.246
same,glycan array binding signal (z-score),[38],0.369
same,glycan array binding signal (z-score),[39],0.67
same,glycan array binding signal (z-score),[40],0.181
